Screening data from PubChem BioAssay.
An excerpt weighted towards active compounds, which were near 19% of everything screened.
MCF10A rereplic: DNA re-replication induction in MCF 10a cells; MCF 10A DNA re-replication, Hoechst nuclear intensity, 48 h; Potency, µM (titrated, usually from 46.1 µM), actives largely listed as activators; 350,000 tested, 2.9% active; AID 624296; note: nearly all actives have a fitted effect of over 50% in size
DT40 TDP1 no CPT: qHTS for Inhibitors of human tyrosyl-DNA phosphodiesterase 1 (TDP1): qHTS in cells in absence of CPT. DT40 Tdp1-/- hTDP1 cells, no CPT, ATP luminescence, 48 h. 420,000 tested, 15% active. Potency, µM (highest dose often 46.2 µM), most hits filed as inhibitors; note: nearly all actives have a fitted effect of over 55% in size
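Camptothecin absent (DMSO only). Human TDP1-complemented DT40 knockout cells, 400 cells/well, 37 °C for minimum 48 hr; ATP measured via CellTiter-Glo, 30 min dark incubation, luminescence.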
TDP1 cell CPT: DT40-hTDP1 cell growth loss with CPT | chicken DT40 Tdp1-/-;hTDP1 cells + 20 nM CPT, ATP luminescence, 48 h | Potency, µM (series often up to 46.2 µM), usual class: inhibitors | 420,000 tested, 12% active | AID 686979; note: nearly all actives have a fitted effect of over 55% in size
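Chicken DT40 Tdp1-/- cells stably complemented with human TDP1 were seeded at 400 cells/well in medium containing 20 nM camptothecin, exposed to pin-transferred compounds, and grown at 37 °C for at least 48 hr. Viability was read as ATP luminescence.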
IL1B secr inh: blocks inflammasome-driven IL-1 beta release; THP-1 LPS/ATP IL-1B secretion, AlphaLISA, 16 h; hits give low values; activity change, % at 57.5 µM; 360,000 tested, 4.7% active; AID 743279; in the data active = activity change below about -50%; inconclusive = mostly about -30% to -49%
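THP-1 cells pretreated 1 hr with compounds (up to 57.5 uM final), then stimulated with LPS (250 ng/mL final) plus ATP (1.25 mM final); secreted IL-1B measured by AlphaLISA after 16 hr, decreased signal indicating inhibition.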
BCR signal inh: chronic active BCR signaling inhibition. ABC-DLBCL IkBa-CBG/CBR reporter, luminescence ratio, 4 h. Potency, µM (series often up to 46.1 µM), hits mostly inhibitors. 340,000 tested, 0.05% active. AID 493014; active = well fitted inhibition curve with a large enough effect in the signal ratio, with a control signal flat, not every such curve was filed as active; inconclusive = small, poorly fitted or top-dose-only effect, or effect the other way, or a change in a side signal; the % refers to the signal ratio
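Cell line TMD8 (human ABC DLBCL), stably expressing tet-inducible CBG68-IkBa fusion and CBR; IMDM/0.5% FBS; cpd up to 46 uM; dox induction, 4 h, 37C/5% CO2; dual luminescence; green/red ratio; MG132 control.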
SW480 rerep: induces DNA re-replication in SW480 colon adenocarcinoma cells; AID 624297; SW480 DNA re-replication, Hoechst DNA content imaging, 48 h; Potency, µM (highest dose often 46.1 µM), actives largely listed as activators; 340,000 tested, 1.8% active; note: nearly all actives have a fitted effect of over 55% in size
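Hoechst fluorescence of nuclei (405 nm excitation, 500-530 nm emission) measured by plate-scanning imager after 48 hr compound exposure at 37 C; re-replication scored as increased number of nuclei with elevated intensity.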
Numbers stand for hits; – = inactive; ? = inconclusive; · = no result shown; [ ] = dose if it differs, or a comment. Unless noted, calls come from the whole dose curve; as a rule, active = well fitted curve in the direction sought with a large enough effect; inconclusive = small, poorly fitted or top-dose-only effect, or another doubt; inactive = no such curve, though single readings can be large; an effect the other way counts as inactive or inconclusive.

SMILES | MCF10A rereplic | DT40 TDP1 no CPT | TDP1 cell CPT | IL1B secr inh | BCR signal inh | SW480 rerep
Cc1ccc(S(=O)(=O)N2CCCCC2)cc1C(=O)Nc1ccc(S(=O)(=O)Nc2ncccn2)cc1 | – | – | – | – | – | –
CC(=O)c1cnc(Oc2cc(Cl)ccc2Cl)nc1C | – | – | – | – | – | –
CCOC(=O)COn1c(-n2nc(C)cc2C)nc2ccccc2c1=O | – | 25.9µM | ? | – | – | –
COc1ccc(Nc2nc(-c3ccccc3F)nc3ccccc23)cc1OC | – | 14.6µM | 14.6µM | -60.8 | ? | –
Nc1nnnn1/N=C\c1ccc(Cl)c([N+](=O)[O-])c1 | ? | ? | ? | -61.5 | – | ?
Cc1cc(C)cc(NS(=O)(=O)c2c(C)[nH]c(=O)[nH]c2=O)c1 | – | – | – | – | – | –
Brc1ccc2c(c1)C(C1=NCCN1)c1ccccc1CS2 (centres undefined) | – | 5.8µM | 7.3µM | ? | – | ?
Cc1cc(C)n(-c2ccc(C(=O)Nc3ccc(C)c(S(=O)(=O)N(C)C)c3)cc2)n1 | – | ? | ? | -78 | ? | –
Cc1ccc2nc(NC(=O)c3ccccn3)sc2c1 | ? | 6.51µM | 4.61µM | -101.9 | ? | –
CCOC(=O)c1cccc(OS(=O)(=O)Cc2ccccc2)c1 | – | ? | – | – | · | –
C#CC[N+](CC)(CC)CC#Cc1ccccc1 | – | 18µM | ? | – | – | –
NS(=O)(=O)c1ccc(NC(CNS(=O)(=O)c2ccccc2)c2ccccc2)cc1 (centres undefined) | – | – | – | – | – | –
CCc1cnc2c(c1SCc1c(F)cccc1Cl)c(=O)n(C)c(=O)n2C | · | 26µM | 15µM | · | – | ·
COc1ccc(-c2cn3nc(SCC(=O)Nc4cccc(C)c4C)ccc3n2)cc1 | · | ? | 14.6µM | · | · | ·
CN(C)S(=O)(=O)c1ccc(S(=O)(=O)NCc2cccs2)cc1 | – | – | – | – | – | –
O=C(CSc1ccc(Cl)cc1)Nc1nnc(-c2ccco2)o1 | – | ? | ? | – | – | ?
CCOC(=O)C1(CCc2ccccc2)CCN(Cc2c(O)cccc2OC)CC1 | ? | 13µM | 25.9µM | -91.7 | – | –
CCCN(CCC)Cc1cc(=O)oc2cc(OC)ccc12 | · | ? | ? | – | · | ·
Cc1noc(C)c1COC(=O)c1ccccc1Sc1ccccc1C#N | – | ? | 25.9µM | – | ? | –
Cc1cccc(NC(=O)C(C)OC(=O)c2ccccc2NS(=O)(=O)c2cc(C)c(C)c([N+](=O)[O-])c2)c1 (centres undefined) | – | ? | 16µM | – | – | –
C=CCNc1ncnc2c1cnn2-c1ccc(C)cc1C | – | ? | – | – | – | –
COc1ccc(NS(=O)(=O)c2cc([N+](=O)[O-])ccc2N/N=C/c2c(C)[nH]c3ccccc23)cc1 | 9.2µM | 23µM | ? | – | · | –
N#Cc1c(N2CCN(C(=O)c3ccccc3)CC2)nc(-c2ccccc2)c2c1CCCC2 | ? | ? | ? | ? | ? | –
Cc1c(C(=O)N2CCN(c3cccc(Cl)c3)CC2)cccc1[N+](=O)[O-] | – | 16µM | 16µM | – | – | –
COc1cc(C2CC(=O)Oc3cc(C)c(Br)c(C)c32)cc(OC)c1OC (centres undefined) | ? | ? | 21µM | – | – | –
SMILES | MCF10A rereplic | DT40 TDP1 no CPT | TDP1 cell CPT | IL1B secr inh | BCR signal inh | SW480 rerep
C/C(=N\NC(=O)c1c(C)nc2ccccn12)c1ccccc1F | – | – | – | – | – | –
Nc1ccc2nc(-c3ccc(Cl)cc3)[nH]c2c1 | ? | 4.61µM | 2.91µM | – | – | –
O=C(CN1CCCC1)Nc1ccc2c(c1)CCC2 | – | – | – | – | – | –
COC(=O)[C@@]12CCCCN1[C@H](c1ccc(-c3cccc(Cl)c3)cc1)[C@@H]1C(=O)N(C)C(=O)[C@@H]12 | – | 13µM | 21µM | ? | – | –
COc1ccc(F)cc1-c1cc(C(=O)NCc2cccc(C(F)(F)F)c2)[nH]n1 | · | ? | ? | – | · | ·
Cc1nc2ccccn2c1C(=O)N/N=C/c1cc(C)n(-c2ccc(Cl)cc2)c1C | – | 14.6µM | 16.4µM | – | – | –
